8 molecules from PubChem BioAssay can be followed below.

Structures are written as SMILES. The source made the active and inactive calls.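 Rule for the calls, unless noted: active = visual image review flags a hit and inhibition of aggregation exceeds 20%; inconclusive = visual hit but inhibition at or below 20%; inactive = no hit on visual image review.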

Experiment [1] is described as follows: inhibitors of TNFa-induced NFkB p65 translocation, primary screen, imaging, HUVEC, MLSMR starter and 10KST1 sets (AID 438;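 active = inhibition above 20% together with a positive visual image hit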;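 note: compound added about 3h40 before a 20 min TNFalpha stimulation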;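 for inhibition: signal is the nuclear over cytoplasmic p65 intensity ratio per well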). To be noted: HUVEC TNFa-induced p65 nuclear translocation; cell count: measured here: nuclei count (cytotoxicity indicator), at 2.08 µM; inhibition: at 2 µM, stronger effect = higher value, 0% TNFa-plus-vehicle, 100% no-TNFa wells.
Experiment [2] can be described thus: inhibitors of mutant huntingtin aggregation, primary screen, imaging, exon1htt(103Q)mCFP cells, high-content imaging (AID 483).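 For nuclei count: percent of the per-plate median nuclei count of sample wells.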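 Note: compound exposure lasted 3 days before fixation.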 To be noted: exon1htt(103Q)mCFP cell line, aggregate imaging, at 2 µM; inhibition of aggregation: stronger effect = higher value; nuclei count: measured here: cell count, toxicity.
Experiment [3] is described as follows: inhibitors of E-selectin induction by TNFa, primary screen, imaging, HUVEC, immunofluorescence, MLSMR starter and 10KST1 sets (AID 487;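 active = visually confirmed hit in the image check and inhibition above 20%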;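 for inhibition: signal is fraction of cell area covered by stained E-selectin grains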;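 for nuclei count: 100% = median nuclei count of all wells on the same plate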). To be noted: HUVEC TNFalpha-induced E-selectin immunofluorescence imaging, at 2 µM; inhibition: stronger effect = higher value; nuclei count: measured here: cell number, toxicity.
Experiment [4] concerns the target Voltage-gated potassium channel subunit beta-2 (Rattus norvegicus) (UniProt P62483). As to the kind of experiment: KvBeta enzyme negative modulators, primary screen, biochemical, NADPH fluorescence (AID 622;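 active = fluorescence slope higher than the sample average by over 3 SD, cut at about -0.22 in these data, passing the limit was not always enough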;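 note: slope of raw intensity against log time taken from 70 to 1610 s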). Conditions: recombinant KvBeta, 4-cyanobenzaldehyde reduction, at 10 µM, stronger effect = higher value.
The target is the same in experiment [5]. The experiment in a line: KvBeta positive modulators, primary screen, biochemical, NADPH fluorescence (AID 623;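 active = NADPH fluorescence slope more negative than the mean of all samples by about 3 SD, 99.7% confidence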;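 note: fluorescence intensity change per second fitted from 20 to 320 s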). To be noted: Recombinant KvBeta, NADPH fluorescence decrease slope, 10 min; at 10 µM; stronger effect = lower value.
In experiment [6] the target is Alpha-2C adrenergic receptor (Homo sapiens) (UniProt P18825). As to the kind of experiment: modulators of alpha2C/GIRK thallium flux, primary screen, cell-based, HEK293 alpha2C/GIRK1/2 (AID 624;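 active = fluorescence slope after compound addition differing from the mean of all screened samples at 99.7% confidence, in either direction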;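 note: slope of fluorescence ratio to pre-addition baseline per second over 15 to 24 s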). To be noted: thallium flux BTC fluorescence, at 10 µM, actives lie on both sides.
A short description of experiment [7]: inhibitors of Sendai virus-induced IRF3 signaling, primary screen, TLR/RLR signaling modifier project, cell-based, Sendai virus stimulus, luciferase, 10K MLSCN set (AID 602276;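 active = inhibition at or above 50% at 10 µM; inactive = inhibition below 50%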;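 note: firefly luciferase from ISG56 promoter only with Renilla not read in this screen; 0% = Sendai virus plus DMSO and 100% = medium plus DMSO without virus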). To be noted: HEK293 RL24 IRF3 luciferase reporter, at 10 µM, stronger effect = higher value.
Experiment [8] is described as follows: inhibitors of poly I:C-induced TLR3 signaling, primary screen, cell-based, poly I:C stimulus, luciferase, 10K MLSCN set (AID 602277;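 active = inhibition of the reporter signal at or above 50%; inactive = inhibition below 50%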). To be noted: HEK293-TLR3 RL24 IRF3 luciferase reporter, at 10 µM, stronger effect = higher value.

Sequence of Voltage-gated potassium channel subunit beta-2 (Rattus norvegicus) (P62483 whole entry, looked up): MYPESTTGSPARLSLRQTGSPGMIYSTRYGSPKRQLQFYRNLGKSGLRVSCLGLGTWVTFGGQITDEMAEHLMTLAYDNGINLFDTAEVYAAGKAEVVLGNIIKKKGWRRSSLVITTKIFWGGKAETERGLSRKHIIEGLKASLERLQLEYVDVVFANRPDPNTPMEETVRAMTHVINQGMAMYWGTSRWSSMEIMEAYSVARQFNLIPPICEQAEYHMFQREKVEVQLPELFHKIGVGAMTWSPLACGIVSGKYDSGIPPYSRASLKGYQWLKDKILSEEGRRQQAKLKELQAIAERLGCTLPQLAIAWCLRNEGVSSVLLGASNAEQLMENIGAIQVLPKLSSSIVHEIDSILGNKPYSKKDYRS
Sequence of Alpha-2C adrenergic receptor (Homo sapiens) (P18825 whole entry, looked up): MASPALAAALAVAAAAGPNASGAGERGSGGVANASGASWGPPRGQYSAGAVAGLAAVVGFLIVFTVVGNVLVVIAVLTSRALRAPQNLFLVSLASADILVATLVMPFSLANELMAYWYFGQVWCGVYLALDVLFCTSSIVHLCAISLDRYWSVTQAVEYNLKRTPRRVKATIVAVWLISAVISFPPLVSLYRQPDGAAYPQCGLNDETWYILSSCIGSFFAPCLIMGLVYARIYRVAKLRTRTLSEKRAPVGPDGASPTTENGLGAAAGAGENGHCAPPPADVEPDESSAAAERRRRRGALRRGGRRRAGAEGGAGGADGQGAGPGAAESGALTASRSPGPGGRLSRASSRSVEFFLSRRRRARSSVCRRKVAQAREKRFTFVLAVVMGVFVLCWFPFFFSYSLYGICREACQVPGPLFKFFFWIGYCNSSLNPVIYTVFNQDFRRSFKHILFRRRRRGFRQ

As for `COc1ccc(OC)c(C(=O)CSc2nc3ncccc3[nH]2)c1`, in experiment [1], the cell count is 238. Further, the inhibition in experiment [1] was 9.5% (inactive); in experiment [3], 52.6% (inactive); in experiment [7] it was -7.2% (inactive); in experiment [8] it was -19.6% (inactive). In addition, the inhibition of aggregation in experiment [2] is 16.2% (inactive). Besides, the nuclei count was 113% in experiment [2] and 99.6% in experiment [3]. In experiment [4], the fluorescence slope was -0.488 (inactive). Also, the NADPH fluorescence slope in experiment [5] is -7e-05 (inactive). For the same molecule, the slope in experiment [6] was 0.00695 (inactive).

Take `O=c1[nH]c2cc3c(cc2cc1C(c1nnnn1C1CCCCC1)N1CCSCC1)OCCO3` (stereo not drawn): in experiment [1], the cell count came out at 479. In addition, the inhibition in experiment [1] was 0% (inactive); in experiment [3], -10% (inactive); in experiment [7] it was -11.4% (inactive); in experiment [8] it was -7.01% (inactive). Moreover, the inhibition of aggregation in experiment [2] is -12.4% (inactive). Besides, the nuclei count was determined as 106% in experiment [2] and 96.7% in experiment [3]. Besides, the fluorescence slope in experiment [4] is -0.313 (inactive). Also, the NADPH fluorescence slope in experiment [5] is -3.2e-05 (inactive). Also, the slope in experiment [6] was 0.00532 (inactive).

Consider `CCOc1cc(NC(=O)c2ccccn2)c(OCC)cc1NC(=O)CC(C)C`, for which the cell count in experiment [1] came to 609. Besides, the inhibition was -11.5% (inactive) in experiment [1], -76.1% (inactive) in experiment [3], -9.2% (inactive) in experiment [7] and -24.5% (inactive) in experiment [8]. Further, the inhibition of aggregation in experiment [2] is -0.3% (inactive). The figures for the nuclei count in experiment [2] and in experiment [3] were 115% and 119%, respectively. In addition, in experiment [4], the fluorescence slope was -0.615 (inactive). Moreover, the NADPH fluorescence slope in experiment [5] is 4.7e-06 (inactive). In addition, the slope in experiment [6] was 0.00499 (inactive).

As to `CCC(OC(=O)c1cccs1)C(=O)NCc1ccco1` (stereo not drawn), the cell count in experiment [1] was found to be 404. Further, the inhibition in experiment [1] is 5.2% (inactive); in experiment [3] it was -72.5% (inactive); in experiment [7], 16.1% (inactive); in experiment [8] it was 25% (inactive). Further, the inhibition of aggregation in experiment [2] is 10.4% (inactive). Also, the figures for the nuclei count in experiment [2] and in experiment [3] were 90.1% and 118%, respectively. The fluorescence slope in experiment [4] was -0.44 (inactive). In addition, the NADPH fluorescence slope in experiment [5] is -0.000112 (inactive). Besides, the slope in experiment [6] was 0.00455 (inactive).

On to `Cc1ccc2oc(=O)c3cnn(CC(=O)N4CCCCC4C)c3c2c1` (stereo not drawn), for which, in experiment [1], the cell count amounted to 661. Moreover, the inhibition in experiment [1] is 3.9% (inactive); in experiment [3] it was 3.2% (inactive); in experiment [7] it was 3.36% (inactive); in experiment [8], 23.4% (inactive). In addition, the inhibition of aggregation in experiment [2] is -4% (inactive). Further, the nuclei count was 77.1% in experiment [2] and 88.1% in experiment [3]. In experiment [4], the fluorescence slope is -0.518 (inactive). In addition, the NADPH fluorescence slope in experiment [5] was -1.6e-05 (inactive). Further, in experiment [6], the slope is 0.00597 (inactive).

Turning to `O=S(=O)(c1ccc(S(=O)(=O)N(Cc2ccco2)Cc2ccccc2Cl)cc1)N1CCCC1`, the cell count in experiment [1] was determined as 818. Also, the inhibition in experiment [1] was -6.1% (inactive); in experiment [3], -38.1% (inactive); in experiment [7] it was 8.74% (inactive); in experiment [8], 28% (inactive). Also, the inhibition of aggregation in experiment [2] is -2.8% (inactive). Also, the values for the nuclei count in experiment [2] and in experiment [3] were 108% and 126%, respectively. The fluorescence slope in experiment [4] is -0.587 (inactive). In experiment [5], the NADPH fluorescence slope is -3.1e-05 (inactive). Moreover, the slope in experiment [6] was 0.00951 (inactive).

For the molecule `COCCNC(=O)C(C)N(c1ccc(Oc2ccccc2)cc1)S(C)(=O)=O` (stereo not drawn), the cell count in experiment [1] is 333. Besides, the inhibition in experiment [1] is 2.5% (inactive); in experiment [3], -21.7% (inactive); in experiment [7], 14.7% (inactive); in experiment [8], 23.7% (inactive). The inhibition of aggregation in experiment [2] was -15.1% (inactive). Moreover, the figures for the nuclei count in experiment [2] and in experiment [3] were 98.6% and 111%, respectively. Besides, in experiment [4], the fluorescence slope was -0.445 (inactive). The NADPH fluorescence slope in experiment [5] was -6.4e-05 (inactive). Further, the slope in experiment [6] was 0.00568 (inactive).

Take `CC(=O)Nc1ccccc1-c1nc2ccc(C(=O)N3CCN(c4ccccc4)CC3)cc2[nH]c1=O`: the cell count in experiment [1] came out at 617. The inhibition in experiment [1] was 14.7% (inactive); in experiment [3], -3.1% (inactive); in experiment [7] it was 5.92% (inactive); in experiment [8] it was -0.673% (inactive). Also, the inhibition of aggregation in experiment [2] is -6.6% (inactive). Moreover, the results for the nuclei count in experiment [2] and in experiment [3] were 96.8% and 110%, respectively. Also, the fluorescence slope in experiment [4] is -0.489 (inactive). Also, the NADPH fluorescence slope in experiment [5] was -4.7e-05 (inactive). The slope in experiment [6] was 0.00656 (inactive).
